PubChem BioAssay AID651814 (National Center for Advancing Translational Sciences (NCATS), 2012)
Hit rate of the full screen: of about 2,100 compounds, about 590 (28%) were called active. Another 42% or so got no clear call; they are omitted. Calls follow the shape of the dose curve; as a rule, active = well fitted inhibition curve with a large enough effect; inconclusive = small, poorly fitted or top-dose-only effect; inactive = flat fitted curve, though single readings scatter. The list shows a part of the results.

target: DNA dC->dU-editing enzyme APOBEC-3F (Homo sapiens) (UniProt Q8IUX4); experiment: qHTS for inhibitors of Vif-A3F interactions: Cherry picks; settings: HeLa A3F-eYFP + Vif (tagged APOBEC3F with the HIV-1 protein that degrades it), eYFP fluorescence, 24 h; also: nearly all actives have a fitted effect of over 70% in size;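 as to Max response: % of control where 0% means no effect; active compounds raise eYFP fluorescence by blocking Vif-driven A3F loss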
Sequence (Q8IUX4 whole entry, looked up): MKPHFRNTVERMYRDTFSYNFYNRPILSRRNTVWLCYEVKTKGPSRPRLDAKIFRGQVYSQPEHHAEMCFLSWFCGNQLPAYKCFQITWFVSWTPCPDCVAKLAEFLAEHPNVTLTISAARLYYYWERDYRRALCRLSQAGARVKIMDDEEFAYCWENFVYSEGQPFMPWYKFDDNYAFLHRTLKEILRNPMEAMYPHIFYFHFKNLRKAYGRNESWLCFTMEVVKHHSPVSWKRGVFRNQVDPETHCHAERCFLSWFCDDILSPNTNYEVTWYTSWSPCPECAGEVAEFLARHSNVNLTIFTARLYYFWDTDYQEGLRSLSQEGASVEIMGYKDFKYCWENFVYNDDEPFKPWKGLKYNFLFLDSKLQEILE
Method in brief: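 HeLa cells stably expressing A3F-eYFP plus Vif, cultured overnight, then exposed to compounds at several concentrations for 24 h at 37 deg C. Reduced Vif-driven degradation read as rising eYFP fluorescence (488 nm ex/500-530 nm em) by laser-scanning cytometry; MG132 as positive control.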
Potency is read from the fitted curve at half-maximal effect.

Max response, inactive:
Cc1cccc(C)c1NC(=S)NC(C)CCc1ccccc1 (stereo unspecified) 1.36%, O=C1N/C(=N\N=C\c2ccco2)SC1Cc1ccccc1[N+](=O)[O-] (stereo unspecified) -0.95%, Cc1ccc(NC(=O)CSc2ccccc2NC(=O)c2cccc(Cl)c2)cc1Cl -5.67%, CC(C)(C)c1ccc(OCC(=O)Nc2ccc3c4c(cccc24)C(=O)NC3=O)cc1 5.82%, COC(=O)c1sc(-c2cccs2)cc1NC(=O)/C=C/C(=O)O -22.3%, COc1cccc(Sc2ccccc2/C=N/NC(N)=O)c1 -25.5%, CCCCOc1ccc2c(c1)/C(=C(\C(Cl)=C(Cl)Cl)[N+](=O)[O-])N2 -18.3%, CC1C/C(=N\NC(N)=S)c2cc(Cl)ccc2S1 (stereo unspecified) -5.07%, Cc1sc2ncn(CC(=O)NCc3ccccc3)c(=O)c2c1C -23.3%, CCn1c(CNC(=O)c2cc(OC)c(OC)c(OC)c2)cc2cc(C)ccc21 2.52%, N#CC(C#N)=C1C=C2C=C(N3CCOCC3)CCC2CC1 (stereo unspecified) 0.0461%, Cc1cc(-c2ccccc2)c2c3c(c(-c4ccccc4)n2n1)c(=O)n(C)c(=O)n3C -9.86%, COC(=O)c1sc2nc(CSc3ccc(Br)cc3)[nH]c(=O)c2c1C -22%, COc1ccc(C(=O)N/N=C/c2cc(Br)ccc2O)cc1OC -1.32%, CCCCN1C(=O)/C(=C/C=C2\Oc3ccccc3N2CC)SC1=S -1.16%

Potency, active:
O=[N+]([O-])c1ccc(C2=NN(c3ccccc3)C(c3ccco3)C2)cc1 (stereo unspecified) 1.25 µM, O=C(NC1CC1)c1cccc2c1C(=O)c1ccc(N3CCC(Cc4ccccc4)CC3)cc1S2(=O)=O 20.6 µM, O=[N+]([O-])c1ccc(/C=C/C2=NN(c3ccccc3)C(c3ccco3)C2)o1 (stereo unspecified) 2.59 µM, CN(C)c1ccc(C=C2SC(=S)NC2=O)cc1 17.7 µM, O=c1c(Cl)c2oc3ccccc3nc-2c2ccccc12 18.4 µM, COc1ccc2nc3ccccc3nc2c1NC(=O)c1ccc(Cl)cc1Cl 3.53 µM, COc1ccc(C(=O)c2sc3nc(-c4ccc(C)cc4)cc(C(F)(F)F)c3c2N)cc1 8.2 µM, O=C(NCc1ccco1)c1cccc2c1C(=O)c1ccc(N3CCC(Cc4ccccc4)CC3)cc1S2(=O)=O 23.1 µM, COc1ccc(OC)c(NC(=O)c2sc3nc(Cc4ccccc4)cc(C(F)(F)F)c3c2N)c1 8.2 µM, Cc1cccc(-c2noc(-c3ccc(NCc4ccco4)c([N+](=O)[O-])c3)n2)c1 14.6 µM, COc1ccccc1N1N=C(c2ccc([N+](=O)[O-])cc2)CC1c1ccccc1 (stereo unspecified) 1.12 µM
